Shown are actives, neighbours in structure and some others; about 2.7% of the full set was active somewhere.
PAFAH2 inh: PAFAH2 (human) inhibition; Q99487; recombinant PAFAH2, FP-rhodamine activity probe, fluorescence polarization; inhibition, % at 3.39 µM; hit rate 0.99% among 340,000; AID 492956;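 active = inhibition above the mean over all tested compounds plus 3 SD, cut at about 30% in these data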;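 also: inhibitors block probe labeling of enzyme so polarization drops; 0% = enzyme with DMSO and 100% = wells lacking PAFAH2 protein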
pPAFAH inh: inhibitors of human plasma PAF acetylhydrolase (pPAFAH). recombinant pPAFAH, FP-rhodamine probe fluorescence polarization. hit rate 1.5% among 330,000. AID 463082. inhibition, % at 3.39 µM;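 active = inhibition above the mean inhibition across the screen plus 3 SD, cut at about 25% in these data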;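 also: inhibitors block binding of the rhodamine activity-based probe so polarization drops; 0% = enzyme with DMSO and 100% = wells lacking pPAFAH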
Target sequence (Q13093 whole entry, looked up): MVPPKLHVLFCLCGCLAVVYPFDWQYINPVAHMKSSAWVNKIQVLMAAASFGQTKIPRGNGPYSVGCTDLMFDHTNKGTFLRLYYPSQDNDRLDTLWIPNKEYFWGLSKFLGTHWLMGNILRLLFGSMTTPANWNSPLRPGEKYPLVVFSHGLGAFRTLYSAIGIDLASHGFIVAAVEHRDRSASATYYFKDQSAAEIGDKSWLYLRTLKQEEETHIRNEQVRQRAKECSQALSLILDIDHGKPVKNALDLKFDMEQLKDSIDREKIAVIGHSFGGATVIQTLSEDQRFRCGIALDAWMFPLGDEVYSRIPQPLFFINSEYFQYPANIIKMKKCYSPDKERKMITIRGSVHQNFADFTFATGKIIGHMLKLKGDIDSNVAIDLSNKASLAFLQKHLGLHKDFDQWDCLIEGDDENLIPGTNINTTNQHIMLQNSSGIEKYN
PAFAH1B3 inh: inhibitors of human PAFAH1B3; Q15102; recombinant PAFAH1B3, FP-rhodamine probe, fluorescence polarization; inhibition, % at 3.39 µM; hit rate 0.28% among 340,000; AID 492972;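 active = inhibition above the screen-wide average of all tested compounds plus 3 SD, cut at about 25% in these data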;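 also: 0% = enzyme with DMSO only and 100% = wells lacking PAFAH1B3 protein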
PAFAH1B2 FP inh: blocks human PAF acetylhydrolase 1b catalytic subunit 2. hit rate 1.2% among 340,000. AID 492953. recombinant PAFAH1B2, FP-rhodamine activity probe, fluorescence polarization. inhibition, % at 3.39 µM;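 active = inhibition above the mean of all tested compounds plus 3 SD, cut at about 24% in these data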;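 also: 0% = enzyme with DMSO and 100% = wells lacking PAFAH1B2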
TCR CD3 inh: blocks the human TCR-CD3 interaction. TAMRA-labeled TCR probe fluorescence, biochemical. inhibition, % at 9.4 µM. hit rate 0.37% among 360,000. AID 651800;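 also: recombinant mutant TCR 2C K166C tagged with TAMRA read by polarization; 0% = receptor in buffer alone and 100% = receptor with positive control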
PAFAH2 FP conf: confirmation of human PAFAH2 inhibitors; inhibition, % at 3.39 µM; recombinant PAFAH2, FP-rhodamine activity probe, fluorescence polarization; shares compounds with PAFAH2 inh; AID 493030; hit rate 65% among 2,300;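 active = mean inhibition over three repeats above a set limit taken from the earlier primary screen, cut at about 30% in these data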;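 also: inhibitor blocks binding of rhodamine activity probe so polarization falls; 0% = enzyme with DMSO and 100% = wells lacking PAFAH2 protein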
BSA TAMRA ctr: BSA probe counter-screen for TCR-CD3 inhibitors | shares compounds with TCR CD3 inh | TAMRA-labeled BSA probe fluorescence counterscreen | inhibition, % at 9.4 µM | hit rate 10% among 1,200 | AID 652035; in the data active = inhibition above about 23%;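 also: 0% = buffer low control and 100% = reference high control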
TCR-CD3 conf: confirmation of human TCR-CD3 interaction inhibitors. inhibition, % at 9.4 µM. TAMRA-labeled TCR probe fluorescence binding assay. hit rate 48% among 1,200. shares compounds with TCR CD3 inh
An asterisk follows results filed as active; nt = no result shown. Rule as the data show it, unless noted: active = inhibition above about 19%; inactive = the rest.

SMILES	PAFAH2 inh	pPAFAH inh	PAFAH1B3 inh	PAFAH1B2 FP inh	TCR CD3 inh	PAFAH2 FP conf	BSA TAMRA ctr	TCR-CD3 conf
O=C(Nc1ccccc1O)c1cccc(S(=O)(=O)Nc2ccccc2O)c1	4.5	-1.0	3.5	12.7	0.0	nt	nt	nt
COc1ccc(C(=O)c2ccc([N+](=O)[O-])cc2)c(OC)c1OC	-3.9	nt	-3.2	3.5	4.3	nt	nt	nt
O=[N+]([O-])c1cc(Br)c(O)c(/C=N/Nc2nnnn2-c2cccc3ccccc23)c1	35.1*	33.5*	20.8	18.1	20.1*	23.6	-15.3	41.4*
CC(=O)Oc1ccccc1/C=C/c1nc2ccccc2c(=O)o1	86.5*	1.9	5.4	4.3	6.3	70.1*	nt	nt
O=C(COC(=O)/C=C/c1cccs1)NC(=O)Cc1ccccc1	6.1	4.6	9.7	1.9	1.2	nt	nt	nt
Cn1cnc2c(cnn2C)c1=O	3.0	nt	3.5	2.7	27.7*	nt	1.2	3.2
CC(C)C1Nc2c(O)cc(Cl)c([N+](=O)[O-])c2C2C=CCC21 (stereo unspecified)	19.0	nt	-3.1	42.4*	19.8*	nt	-7.4	3.3
COc1ccc(C(=O)O/N=C(\N)c2ccccc2)cc1OC	14.3	1.4	7.4	5.0	1.2	nt	nt	nt
Cc1ccc2cc(NC(=O)C3(C)CCN(C)C3)ccc2n1 (stereo unspecified)	nt	nt	nt	nt	-3.0	nt	nt	nt
COc1ccc(CCC(=O)NC(C)C)cc1	-2.1	2.5	1.1	-1.4	7.7	nt	nt	nt
C/C(=N\NC(=S)NCC(C)(C)C)c1cc(F)cc(F)c1O	33.0*	9.5	21.2	7.4	26.7*	13.6	-10.9	1.2
CCOc1ncccc1C(=O)OCC(=O)NC1CCCCCC1	84.1*	nt	-2.0	3.5	0.3	79.0*	nt	nt
O=c1cc(-c2ccc(O)c(O)c2)oc2ccc3ccccc3c12	34.5*	nt	5.7	-1.6	56.3*	47.5*	-5.7	48.1*
CN(C)C(C(=O)Nc1cc(Cl)cc(Cl)c1)c1ccccc1 (stereo unspecified)	7.4	-3.6	3.5	1.3	135.2*	nt	2.5	0.2
COc1ccc(C)cc1S(=O)(=O)NCC(c1ccco1)N1CCc2ccccc2C1 (stereo unspecified)	-2.7	1.4	2.0	-2.6	-1.5	nt	nt	nt
CCCCC1OC2(C)OC(=N)C1(C#N)C(C#N)(C#N)C2c1ccccc1 (stereo unspecified)	7.2	11.5	4.2	8.4	20.4*	nt	4.3	5.8
COc1cc(C(CC(=O)Nc2ccccn2)N2Cc3ccccc3C2=O)cc(OC)c1OC (stereo unspecified)	1.9	8.9	15.4	6.9	5.4	nt	nt	nt
Cc1ccc(NC(=O)COC(=O)c2ccc(S(=O)(=O)N3CCCC3)cc2)cc1	7.5	nt	0.7	-3.9	-1.0	nt	nt	nt
CN(C(=O)COC(=O)/C=C/c1cccs1)C1CCCCC1	75.4*	1.9	1.4	-0.3	3.8	73.1*	nt	nt
O=C(O)c1ccccc1NS(=O)(=O)c1ccc2ccccc2c1	0.7	-7.2	-5.3	14.4	5.1	nt	nt	nt
CC(C)(C)OC(=O)N1CCC(CC2CC(c3ccc(Cl)cc3)=NO2)(C(=O)NCC2CCCCC2)CC1 (stereo unspecified)	3.1	-0.6	9.2	0.7	9.9	nt	nt	nt
CCOC(=O)C1=C(C)N(CCCCCC(=O)O)C(=O)NC1c1cccc([N+](=O)[O-])c1 (stereo unspecified)	-0.4	1.2	2.7	7.2	-7.2	nt	nt	nt
Cc1cc(OCC(=O)OCC(=O)N2c3ccccc3NC(=O)C2(C)C)ccc1Cl	0.8	17.6	6.7	12.1	7.8	nt	nt	nt
N#Cc1ccccc1COC(=O)CCCC1=NS(=O)(=O)c2ccccc2N1	0.1	6.9	8.7	0.8	0.9	nt	nt	nt
Cc1ccc(CNC(=O)c2ccc(S(=O)(=O)N3CCCC3)cc2)cc1	nt	nt	nt	nt	4.9	nt	nt	nt
O=C1Nc2ccccc2/C1=N\N=C\c1ccc(O)c(O)c1	45.8*	5.1	20.8	11.8	32.0*	17.7	-14.7	41.0*
O=C(COC(=O)c1cc(-c2cccs2)nn1-c1ccccc1)Nc1cccc([N+](=O)[O-])c1	32.3*	2.6	-6.4	-4.4	26.0*	38.6*	2.8	0.8

Screens deposited in PubChem BioAssay by The Scripps Research Institute Molecular Screening Center.
